Consider three compounds from PubChem BioAssay (NCATS).

Records with an inconclusive call do not appear. Active and inactive are the calls of the source. Unless noted, the call rests on the fitted dose curve; in most records, active means well fitted curve in the direction sought with a large enough effect; inconclusive means small, poorly fitted or top-dose-only effect, or another doubt; inactive means no such curve, though single readings can be large; an effect the other way counts as inactive or inconclusive.

Assay [1] can be described thus: Quantitative high throughput screen for delayed death inhibitors of the malarial parasite plastid, 48 hour incubation (AID 488752). Further: on the % scale 0 is the no-effect control and ±100 the full control effect; nearly all actives have a fitted effect of over 65% in size. In short, it runs like this: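 Luciferase-expressing P. falciparum in RBCs, 2% Hct, 0.1% parasitemia final; RPMI 1640 + 0.5% Albumax; 48 h, 37 C, 5% CO2; luminescence readout, signal drop = growth inhibition.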
Assay [2] deals with Thioredoxin reductase 1, cytoplasmic (Rattus norvegicus) (UniProt O89049). Nature of the assay: qHTS Assay for Substrates of Mammalian Selenoprotein Thioredoxin Reductase 1 (TrxR1) (AID 488772).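 Further: series mostly up to about 57 µM; 0% is about no effect; a drop in NADPH fluorescence below the no-compound background marks a TrxR1 substrate.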 In short, it runs like this: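 In this dual-purpose format, potential substrates are identified from the first fluorescence read after selenite addition, not from the 8-minute delta. Rat enzyme is preincubated with NADPH and then with compound at ~22 deg C.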
Thioredoxin reductase 1, cytoplasmic (Rattus norvegicus), sequence (O89049 whole entry, looked up): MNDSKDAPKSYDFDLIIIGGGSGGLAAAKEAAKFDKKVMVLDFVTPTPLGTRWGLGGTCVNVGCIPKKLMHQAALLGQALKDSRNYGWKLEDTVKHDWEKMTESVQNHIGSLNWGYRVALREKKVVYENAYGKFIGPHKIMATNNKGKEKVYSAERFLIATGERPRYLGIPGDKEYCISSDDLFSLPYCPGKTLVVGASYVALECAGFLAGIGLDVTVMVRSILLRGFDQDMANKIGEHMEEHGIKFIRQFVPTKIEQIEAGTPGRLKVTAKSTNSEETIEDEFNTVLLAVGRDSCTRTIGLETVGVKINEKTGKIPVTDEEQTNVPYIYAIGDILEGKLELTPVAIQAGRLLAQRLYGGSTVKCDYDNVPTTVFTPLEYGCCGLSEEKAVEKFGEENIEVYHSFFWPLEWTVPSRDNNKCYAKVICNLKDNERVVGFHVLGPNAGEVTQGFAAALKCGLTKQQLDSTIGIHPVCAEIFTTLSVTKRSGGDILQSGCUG

Assay [3] shares this target. In words: qHTS Assay for Inhibitors of Mammalian Selenoprotein Thioredoxin Reductase 1 (TrxR1) (AID 488773).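 Further: drop in NADPH fluorescence over an 8 min run after selenite addition; series mostly up to about 57 µM; on the % scale 0 is the no-effect control and ±100 the full control effect; nearly all actives have a fitted effect of over 40% in size.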 Particulars: Potency: inhibition. The method in brief: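 Inhibition is scored from the loss of NADPH fluorescence between first and last reads of an 8-min kinetic run. Selenite (400 uM) was the substrate, added after 15 min compound preincubation at room temperature.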
(In general: In qHTS, concentration-response curves come from the screen itself.)

The target of assay [4] is Flap endonuclease 1 (Homo sapiens) (UniProt P39748). Nature of the assay: qHTS Validation Assay for the Inhibitors of Human Flap endonuclease 1 (FEN1) (AID 488816). Further: potency means the concentration at half of the fitted maximal effect. In short, it runs like this: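 qHTS format: compounds and 10 nM FEN1 incubated 15 min at room temperature before adding 50 nM substrate. Cleavage followed by reads at 0 and 15 min; normalized data fitted to a four-parameter Hill curve.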
Flap endonuclease 1 (Homo sapiens), sequence (P39748 whole entry, looked up): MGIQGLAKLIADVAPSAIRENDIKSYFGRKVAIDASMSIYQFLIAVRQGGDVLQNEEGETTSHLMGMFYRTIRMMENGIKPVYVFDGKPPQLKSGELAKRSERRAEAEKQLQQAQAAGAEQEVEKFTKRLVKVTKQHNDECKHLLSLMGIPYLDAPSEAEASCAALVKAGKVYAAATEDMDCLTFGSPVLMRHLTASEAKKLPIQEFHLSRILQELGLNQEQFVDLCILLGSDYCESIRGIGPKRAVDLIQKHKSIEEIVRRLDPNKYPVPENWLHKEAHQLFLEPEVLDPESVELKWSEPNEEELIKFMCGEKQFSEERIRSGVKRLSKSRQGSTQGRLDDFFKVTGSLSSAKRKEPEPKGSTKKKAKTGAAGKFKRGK

Assay [5] deals with M-phase phosphoprotein 8 (Homo sapiens) (UniProt Q99549). Nature of the assay: qHTS Validation Assay for Inhibitors for MPP8 Chromodomain Interactions with Methylated Histone Tails (AID 488949).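 Further: AlphaScreen signal from MPP8 chromodomain bound to biotinylated H3K9me3 peptide; top concentration of the series differs between compounds; on the % scale 0 is the no-effect control and ±100 the full control effect; nearly all actives have a fitted effect of over 55% in size.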 The method in brief:
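MPP8 (50 nM) was preincubated with biotinylated H3(1-18)K9me3 peptide (50 nM) in PBS pH 7.4, 0.01% Tween-20 for 30 min at room temperature, then with compounds for 30 min; binding was detected by AlphaScreen.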

In assay [6] the target is Chromobox protein homolog 1 (Homo sapiens) (UniProt P83916). Nature of the assay: qHTS Validation Assay for Inhibitors of HP1-beta Chromodomain Interactions with Methylated Histone Tails (AID 488953). Further: nearly all actives have a fitted effect of over 50% in size. Further: potency means the concentration at half of the fitted maximal effect. The method in brief:
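AlphaScreen proximity readout: streptavidin donor and Ni-chelate acceptor beads, 10 ug/mL final, 30 min dark, RT. Complex of 50 nM HP1-beta and 50 nM b-H3(1-18)K9me3 formed 30 min, then compound-treated 30 min; PBS pH 7.4/0.01% Tween-20.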

Assay [7] has as its target Methanococcus maripaludis chaperonin (MmCpn) (UniProt Q6LX38). Nature of the assay: High-Throughput Screening for Modulators of Cytosolic Chaperonin Activity: MmCpn Primary Screen (AID 488978).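 Further: 50 nM MmCpn enzyme hydrolysing 30 µM ATP at 37 °C; 0% is about no effect.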 The method in brief:
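MmCpn (50 nM final) was preincubated with compound 5 min at RT, then 30 uM ATP (final) was added and the reaction ran 10 min at 37C. ADP produced was detected by Transcreener HTRF (ex 320 nm; em 590/665 nm).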

The target of assay [8] is Transient receptor potential cation channel subfamily V member 1 (Homo sapiens) (UniProt Q8NER1). In words: HTS Assay for Compounds that Act as Enhancers of the Vanilloid Receptor 1 (AID 488979). Further: 0% is about no effect. The method in brief:
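Calcium influx kinetics via Fluo-8 (480/520 nm) in TRPV1-expressing cells, 2000/well cultured overnight at 35.5C. Compound-alone read 3 min (agonist phase), followed by EC20 capsaicin challenge for 2 min (enhancer phase).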

Assay [9] concerns the target D(1A) dopamine receptor (Homo sapiens) (UniProt P21728). In words: HTS Assay for Allosteric Agonists of the Human D1 Dopamine Receptor: Primary Screen for Agonists (AID 488981). Further: 0% is about no effect. The method in brief:
(§1)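 Calcium flux in an inducible, force-coupled HEK293 Trex D1 line (overnight at 30 C): agonist mode is the 180 s kinetic read after compound; potentiator mode is the following 180 s read after dopamine at EC20.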

Assay [10] shares this target. Nature of the assay: HTS Assay for Allosteric Agonists of the Human D1 Dopamine Receptor: Primary Screen for Potentiators (AID 488982). Further: 0% is about no effect. In short, it runs like this:
as §1

Assay [11] shares this target. In words: HTS Assay for Allosteric Agonists of the Human D1 Dopamine Receptor: Primary Screen for Antagonists (AID 488983).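 Further: calcium flux response to an EC80 dopamine challenge measured with no-wash dye; on the % scale 0 is the no-effect control and ±100 the full control effect; nearly all actives have a fitted effect of over 65% in size.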 The method in brief: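 Calcium flux readout, no-wash dye, inducible HEK293 T-REx D1 line (force-coupled). Compound added after 10 s baseline, 180 s kinetic read; then dopamine at EC80, further 180 s read.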
Assay [12] addresses Thyrotropin-releasing hormone receptor (Homo sapiens) (UniProt P34981). In words: qHTS for Small Molecule Agonists and Allosteric Enhancers of Human TRH Receptor: Validation Screen for Agonists (AID 493127;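 active means calcium activation more than 3 SD above the typical response in the agonist read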;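 further: intracellular calcium rise by fluo-8 fluorescence before TRH EC20 addition; 0% is about no effect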). Particulars: TRH receptor agonist cell assay; at 2 µM; stronger effect = higher value. In short, it runs like this: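 Read-out: intracellular calcium release measured kinetically by FDSS (fluo-8, ex 480/em 530 nm), 1 reading/s after a 10-cycle baseline. TRHR cells, 2000/well, cultured 18 h at 33.5C, dye-loaded at room temp. Compound-evoked positive calcium signal flags agonists.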

Assay [13] is described as follows: Nrf2 qHTS screen for inhibitors: Validation (AID 493153; active means well fitted inhibition curve with a large enough effect in the main read-out, with a control signal flat, not every such curve was filed as active; further: potency means the concentration at half of the fitted maximal effect). Particulars: Potency: luciferase luminescence; viability change: measured here: cytotoxicity max response. The method in brief:
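Concentration-response test in A549 ARE_Fluc reporter cells (5% FBS OPTI-MEM), compound exposure 18-24 h at 37°C, 5% CO2. Cell viability measured first by CellTiter-Fluor fluorescence; ARE-driven luciferase luminescence then measured as Nrf2 activity.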

Assay [14] is described as follows: qHTS for Inhibitors of Cell Surface uPA Generation: Validation Assay (AID 493164).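 Further: RAW 264.7 macrophage cells exposed to compound for 18 h; 0% is about no effect.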 The method in brief: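 Compounds are titrated over seven points (2.45 nM–38.3 uM final) onto pre-plated RAW 264.7 cells and incubated for 18 h. Retained intracellular ATP, measured with ATP-Lite, indicates blocked lethal factor entry.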
The nature of assay [15]: Validation screen for small molecules that induce DNA re-replication in SW480 colon adenocarcinoma cells (AID 504364). Further: 0% is about no effect. The method in brief: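 Read-out: total Hoechst intensity of nuclei by fluorescence scanning imager; hits raise the fraction of nuclei with elevated DNA content. Cells received compound for 48 hr at 37 C before a 40 min stain.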
Assay [16] concerns the target Peptidyl-prolyl cis-trans isomerase NIMA-interacting 1 (Homo sapiens) (UniProt Q13526). In words: qHTS Validation Assay to Find Inhibitors of Pin1 (AID 504536; active means well fitted inhibition curve with a large enough effect in the polarisation, with a control signal flat, not every such curve was filed as active; the % refers to the polarisation;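 further: 0% = full Pin1 enzyme wells and -100% = no-enzyme wells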). In short, it runs like this: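 Fluorescence polarization competition: compounds (titration) displace HiFluor-488-labeled Pin1-1b peptide from Pin1 (0.3 uM final) in pH 7.5 HEPES buffer with DTT, 10 min at room temperature; %Activity normalized to no-enzyme wells, curves fitted.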

The target of assay [17] is Phosphoglycerate kinase, glycosomal (Trypanosoma brucei brucei) (UniProt P07378). In words: qHTS Validation Assay to Find Inhibitors of Phosphoglycerate Kinase (AID 504547).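 Further: control wells lack PGK and mark full inhibition.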 The method in brief:
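Luminescence end-point (Kinase-Glo Plus, 10 min) after a 60 min room-temperature coupled reaction. GAPDH at 100nM final supplies 1,3-BPG to PGK. Buffer: 100mM TEA pH 7.6, 5mM MgCl2, 0.01% Tween-20. Wells lacking PGK served as controls.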

Assay [18] has as its target phosphoglycerate mutase (Leishmania major) (UniProt Q4Q090). In words: qHTS Validation Assay to Find Inhibitors of Phosphoglycerate Mutase (AID 504548).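 Further: end-point luminescence from Kinase-GloPlus after the PGAM reaction; series mostly up to about 58 µM; on the % scale 0 is the no-effect control and ±100 the full control effect.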 The conditions noted are these: Potency: inhibition qHTS. The method in brief: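 L. major PGAM (1.25nM final) was added to substrate buffer and pinned compound, incubated 45 minutes at room temperature, then Kinase-GloPlus added; luminescence read after 10 minutes. Buffer: 100 mM TEA pH 7.6, 5 mM MgCl2, 0.01% Tween-20.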

Assay [19] concerns the target Ubiquitin carboxyl-terminal hydrolase 1 (Homo sapiens) (UniProt O94782). In words: Inhibitors of USP1/UAF1: Pilot qHTS (AID 504865).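 Further: rhodamine fluorescence freed from ubiquitin-rhodamine substrate followed over time; top concentration of the series differs between compounds; on the % scale 0 is the no-effect control and ±100 the full control effect; nearly all actives have a fitted effect of over 35% in size.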 The method in brief:
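USP1/UAF1 complex (1nM) preincubated with compound 15 min at room temperature, then Ub-Rho substrate (150nM final) added. Fluorescence read kinetically at 480/540 nm, 6 reads every 60 seconds. Buffer: 50mM HEPES pH 7.8, 0.5mM EDTA, 0.1 mg/ml BSA, 1mM TCEP, 0.01% Tween-20.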

Methanococcus maripaludis chaperonin (MmCpn), sequence (Q6LX38 1-543): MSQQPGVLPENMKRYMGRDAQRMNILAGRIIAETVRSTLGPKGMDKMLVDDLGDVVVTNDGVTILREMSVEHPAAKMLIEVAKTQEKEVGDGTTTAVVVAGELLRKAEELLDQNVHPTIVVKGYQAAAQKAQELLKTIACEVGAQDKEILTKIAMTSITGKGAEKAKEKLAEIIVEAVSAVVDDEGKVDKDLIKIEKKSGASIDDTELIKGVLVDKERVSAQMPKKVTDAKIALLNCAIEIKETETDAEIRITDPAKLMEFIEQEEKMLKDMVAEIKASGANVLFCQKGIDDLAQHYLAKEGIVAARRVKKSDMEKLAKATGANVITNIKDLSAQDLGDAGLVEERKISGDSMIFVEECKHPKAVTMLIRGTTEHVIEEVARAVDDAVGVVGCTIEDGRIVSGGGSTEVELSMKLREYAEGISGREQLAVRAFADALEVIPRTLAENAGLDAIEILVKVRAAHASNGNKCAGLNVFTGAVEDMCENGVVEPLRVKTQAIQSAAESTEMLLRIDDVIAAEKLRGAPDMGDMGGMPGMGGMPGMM
Ubiquitin carboxyl-terminal hydrolase 1 (Homo sapiens), sequence (O94782 whole entry, looked up): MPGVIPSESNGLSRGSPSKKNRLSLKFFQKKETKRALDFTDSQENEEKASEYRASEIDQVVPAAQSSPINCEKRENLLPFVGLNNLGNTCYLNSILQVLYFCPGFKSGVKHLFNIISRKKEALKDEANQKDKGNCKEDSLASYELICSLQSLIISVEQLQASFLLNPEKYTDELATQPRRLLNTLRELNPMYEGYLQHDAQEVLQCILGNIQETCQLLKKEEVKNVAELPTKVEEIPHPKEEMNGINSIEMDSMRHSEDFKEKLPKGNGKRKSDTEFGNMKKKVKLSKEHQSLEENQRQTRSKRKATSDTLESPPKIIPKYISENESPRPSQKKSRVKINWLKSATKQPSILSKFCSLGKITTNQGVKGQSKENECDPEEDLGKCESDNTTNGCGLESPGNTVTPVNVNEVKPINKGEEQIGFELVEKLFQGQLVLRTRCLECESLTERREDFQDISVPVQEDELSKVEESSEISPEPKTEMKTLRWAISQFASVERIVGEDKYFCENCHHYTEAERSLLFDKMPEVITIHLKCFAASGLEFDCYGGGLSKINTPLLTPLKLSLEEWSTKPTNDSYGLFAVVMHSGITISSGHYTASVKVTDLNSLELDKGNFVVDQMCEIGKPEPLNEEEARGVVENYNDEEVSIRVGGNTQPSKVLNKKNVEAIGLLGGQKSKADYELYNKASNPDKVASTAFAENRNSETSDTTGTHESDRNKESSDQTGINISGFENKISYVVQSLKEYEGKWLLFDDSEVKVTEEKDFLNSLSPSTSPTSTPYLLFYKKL
D(1A) dopamine receptor (Homo sapiens), sequence (P21728 whole entry, looked up): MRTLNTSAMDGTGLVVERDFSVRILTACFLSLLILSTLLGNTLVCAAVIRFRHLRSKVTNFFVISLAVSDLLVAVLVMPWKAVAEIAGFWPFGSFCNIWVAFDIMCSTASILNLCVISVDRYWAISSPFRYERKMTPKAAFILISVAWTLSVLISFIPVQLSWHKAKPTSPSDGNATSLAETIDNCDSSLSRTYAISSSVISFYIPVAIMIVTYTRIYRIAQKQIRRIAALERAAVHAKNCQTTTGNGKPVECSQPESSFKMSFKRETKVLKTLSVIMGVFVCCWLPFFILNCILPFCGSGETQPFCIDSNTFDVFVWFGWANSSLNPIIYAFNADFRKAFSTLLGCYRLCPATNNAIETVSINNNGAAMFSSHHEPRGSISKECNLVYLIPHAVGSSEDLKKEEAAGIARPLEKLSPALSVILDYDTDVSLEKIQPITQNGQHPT
Transient receptor potential cation channel subfamily V member 1 (Homo sapiens), sequence (Q8NER1 whole entry, looked up): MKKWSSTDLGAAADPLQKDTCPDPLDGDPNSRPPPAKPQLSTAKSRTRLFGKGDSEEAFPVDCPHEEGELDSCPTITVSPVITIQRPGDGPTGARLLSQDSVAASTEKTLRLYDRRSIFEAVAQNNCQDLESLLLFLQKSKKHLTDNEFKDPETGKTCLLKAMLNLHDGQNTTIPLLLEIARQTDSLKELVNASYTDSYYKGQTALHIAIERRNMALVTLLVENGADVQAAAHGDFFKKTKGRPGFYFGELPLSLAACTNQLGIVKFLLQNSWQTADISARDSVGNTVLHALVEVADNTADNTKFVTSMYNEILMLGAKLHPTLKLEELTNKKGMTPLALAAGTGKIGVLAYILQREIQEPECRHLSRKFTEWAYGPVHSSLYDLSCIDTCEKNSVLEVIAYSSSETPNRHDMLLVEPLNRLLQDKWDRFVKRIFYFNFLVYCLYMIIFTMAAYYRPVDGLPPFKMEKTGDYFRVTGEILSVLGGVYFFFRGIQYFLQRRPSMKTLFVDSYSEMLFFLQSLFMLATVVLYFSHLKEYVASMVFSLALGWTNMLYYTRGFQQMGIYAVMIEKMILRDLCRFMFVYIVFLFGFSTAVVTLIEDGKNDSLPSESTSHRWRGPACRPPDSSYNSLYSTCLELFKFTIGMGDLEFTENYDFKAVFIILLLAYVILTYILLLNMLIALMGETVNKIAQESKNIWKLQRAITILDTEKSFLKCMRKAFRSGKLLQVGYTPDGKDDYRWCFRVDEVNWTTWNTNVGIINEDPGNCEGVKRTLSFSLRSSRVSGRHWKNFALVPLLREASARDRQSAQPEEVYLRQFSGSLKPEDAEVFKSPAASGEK
phosphoglycerate mutase (Leishmania major), sequence (Q4Q090 1-553): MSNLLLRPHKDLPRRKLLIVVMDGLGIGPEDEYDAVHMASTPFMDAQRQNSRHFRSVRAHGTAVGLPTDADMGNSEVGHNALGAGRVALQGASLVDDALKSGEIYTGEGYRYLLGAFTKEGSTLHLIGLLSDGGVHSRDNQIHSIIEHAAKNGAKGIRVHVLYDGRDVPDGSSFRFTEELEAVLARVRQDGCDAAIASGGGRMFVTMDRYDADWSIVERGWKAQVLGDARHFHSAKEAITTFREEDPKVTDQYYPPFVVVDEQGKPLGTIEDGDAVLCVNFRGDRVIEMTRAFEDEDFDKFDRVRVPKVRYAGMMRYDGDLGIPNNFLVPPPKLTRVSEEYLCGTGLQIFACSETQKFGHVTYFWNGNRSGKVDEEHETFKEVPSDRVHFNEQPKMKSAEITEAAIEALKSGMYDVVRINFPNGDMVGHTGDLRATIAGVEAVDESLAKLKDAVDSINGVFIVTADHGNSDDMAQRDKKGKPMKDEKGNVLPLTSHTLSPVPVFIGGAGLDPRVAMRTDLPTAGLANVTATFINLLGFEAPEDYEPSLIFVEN
Thyrotropin-releasing hormone receptor (Homo sapiens), sequence (P34981 whole entry, looked up): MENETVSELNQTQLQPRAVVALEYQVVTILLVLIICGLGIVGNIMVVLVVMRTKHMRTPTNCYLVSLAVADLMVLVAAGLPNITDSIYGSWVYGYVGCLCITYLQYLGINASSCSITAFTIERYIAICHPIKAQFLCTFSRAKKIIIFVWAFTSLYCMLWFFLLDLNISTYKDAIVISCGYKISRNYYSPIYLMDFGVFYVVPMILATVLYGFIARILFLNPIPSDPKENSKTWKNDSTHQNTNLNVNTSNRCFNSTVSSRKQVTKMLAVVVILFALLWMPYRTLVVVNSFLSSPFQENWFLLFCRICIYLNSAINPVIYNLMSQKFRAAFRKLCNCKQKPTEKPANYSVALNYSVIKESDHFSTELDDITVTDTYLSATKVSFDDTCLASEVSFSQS
Chromobox protein homolog 1 (Homo sapiens), sequence (P83916 whole entry, looked up): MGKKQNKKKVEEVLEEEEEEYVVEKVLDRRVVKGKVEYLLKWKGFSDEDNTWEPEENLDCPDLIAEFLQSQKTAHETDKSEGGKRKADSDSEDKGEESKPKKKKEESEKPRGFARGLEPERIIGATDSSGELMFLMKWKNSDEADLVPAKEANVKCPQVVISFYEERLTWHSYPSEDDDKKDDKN
Peptidyl-prolyl cis-trans isomerase NIMA-interacting 1 (Homo sapiens), sequence (Q13526 whole entry, looked up): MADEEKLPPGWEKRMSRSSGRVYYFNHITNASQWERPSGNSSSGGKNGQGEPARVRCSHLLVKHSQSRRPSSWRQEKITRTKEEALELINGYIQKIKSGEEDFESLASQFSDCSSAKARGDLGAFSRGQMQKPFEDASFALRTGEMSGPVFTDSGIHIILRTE

Consider `NCCCCNCCCN`, for which the Potency entry in [1], in [3], in assay [4], in assay [5], in assay [6] and in assay [10] was “inactive” in each case. Further, the Potency result in assay [11], in assay [13], in assay [15], in assay [17], in assay [18] and in [19] was “inactive” each time. Further, the result in assay [2], in assay [7], in [8], in assay [9], in [14] and in assay [16] was inactive. In assay [12], the activation is -0.0625% (inactive). Moreover, the viability change in assay [13] turned out to be 3.72%.

In the case of `O=c1cc(N2CCOCC2)oc2c(-c3ccccc3)cccc12`, the Potency result in assay [1], in assay [3], in [4], in assay [5], in [10] and in [11] was “inactive” each time. For the same compound, the Potency entry in assay [15], in assay [17], in [18] and in assay [19] was “inactive” in each case. Further, the call in assay [2], in assay [7], in [8], in assay [9], in [14] and in [16] was inactive. Besides, the Potency in [6] is 26.7 µM (active); in assay [13] it was 9.2 µM (active). The activation in [12] is -3.19% (inactive). For the same compound, the viability change in [13] was -18.1%.

On to `O=c1ccc2ccc(O)c(O)c2o1`, for which the outcome in assay [2], in [7], in [8], in assay [9] and in [14] was inactive. Besides, the Potency result in assay [3], in assay [11], in assay [13], in assay [18] and in assay [19] was “inactive” in each case. The Potency in assay [4] was 9.47 µM (active). Further, the activation in assay [12] was -0.188% (inactive). In addition, in assay [13], the viability change came to 21%.
